# Compound activity deposited in PubChem BioAssay by several laboratories.
# In the library only some 2.5% were active in any assay of this set; here they are far more common.
# SUMO Mot1 rescue = SUMOylation pathway inhibition by Mot1-301 growth rescue | S. cerevisiae Mot1-301 growth rescue, ATP luminescence, 38.5C; percent above DMSO median, 100 means doubled | growth rescue, % at 18.8 µM | 320,000 tested, 1% active | AID 2716;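 active = every valid replicate shows activation above 250% relative to neutral control wells; inactive = the rest, any valid replicate at or below 250%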;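 also: OY570 slx delta 5 strain wells were the positive control but not used for scaling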
# V-ATPase pH = yeast V-ATPase proton transport regulation by pHLuorin; S. cerevisiae, pHLuorin cytosolic pH fluorescence; response, % at 10 µM; 350,000 tested, 0.37% active; AID 504577; in the data active = response mostly above about 7.3%, no sharp cut-off; inactive = mostly below about 5.4%; also: actives read high
# ATG4B inh = blocks human ATG4B protease cleavage of LC3 substrate; Q9Y4P1; ATG4B cleavage of LC3-PLA2, NBD-HPC fluorescence, 1 h; inhibition, % at 8.33 µM; 340,000 tested, 0.51% active; in the data active = inhibition above about 40%
# Target sequence (Q9Y4P1 whole entry, looked up): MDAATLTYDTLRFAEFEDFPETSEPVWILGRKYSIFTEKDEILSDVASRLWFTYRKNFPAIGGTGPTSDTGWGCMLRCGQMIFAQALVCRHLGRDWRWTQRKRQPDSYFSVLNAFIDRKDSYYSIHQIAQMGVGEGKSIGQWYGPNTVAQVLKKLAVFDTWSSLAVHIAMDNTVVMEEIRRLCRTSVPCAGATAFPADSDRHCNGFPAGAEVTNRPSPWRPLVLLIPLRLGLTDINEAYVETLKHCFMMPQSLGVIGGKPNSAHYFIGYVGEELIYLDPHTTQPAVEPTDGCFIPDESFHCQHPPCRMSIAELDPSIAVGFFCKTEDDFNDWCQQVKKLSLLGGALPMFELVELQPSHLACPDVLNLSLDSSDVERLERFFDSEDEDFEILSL
# Efflux pump inh = blocks antifungal efflux pumps in multiplex yeast assay. S. cerevisiae Candida pump triplex, Nile Red efflux. inhibition, % at 10 µM. 330,000 tested, 0.44% active;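 active = plate passing quality check with inhibition over a set limit, or well fluorescence over plate mean plus 4 SD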;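 also: Nile Red retained in pooled yeast measured as flow cytometry median fluorescence; 0% = buffer negative control and 100% = Enniatin B positive control; higher means more Nile Red kept so more efflux inhibition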
# AI-2 QS mod = Vibrio harveyi AI-2 quorum sensing modulation; Vibrio harveyi JMH597 AI-2 luminescence/OD600 ratio, 9 h; stronger effect = lower value; strain lacks LuxN and CqsS sensors; 0 = neutral-control median; activity change, % at 7.5 µM; 300,000 tested, 0.4% active; AID 2094; in the data active = activity change below about -75%, passing the limit was not always enough; inconclusive = no clear call, values can overlap the other calls;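 also: luminescence divided by OD600 gain over 9 h not by final OD600 alone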
# JMH597 growth rt = retest: blocks Vibrio harveyi JMH597 growth. AID 2726. growth inhibition, % at 7.5 µM. shares compounds with AI-2 QS mod. 750 tested, 1% active. OD600 absorbance, 9 h; lacks LuxN and CqsS sensors;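 active = every replicate shows growth inhibition above 50%; inconclusive = at least half, but not all, replicates pass that cutoff; inactive = fewer than half of replicates pass it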
# BB721 lum counter = retest counter-screen: luminescence loss in constitutive-on quorum sensing strain BB721 | shares compounds with AI-2 QS mod | Vibrio harveyi BB721 luminescence, 9 h | AID 2727 | inhibition, % at 7.5 µM | 750 tested, 95% active;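 active = inhibition above about 80% in every replicate, not just on average, limit read from the data; inconclusive = at least half of replicates past the limit, but not all; inactive = fewer than half of replicates past the limit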
# BB721 growth = retest: blocks Vibrio harveyi BB721 growth; 750 tested, 3% active; shares compounds with AI-2 QS mod; OD600 absorbance, 9 h; growth inhibition, % at 7.5 µM; AID 2728;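 active = every replicate shows growth inhibition above 50%; inconclusive = at least half but not all replicates above 50% inhibition; inactive = under half of replicates above 50% inhibition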
# JMH597 AI-2 mod = Vibrio harveyi AI-2 signaling luminescence modulation – JMH597 strain, confirmation; shares compounds with AI-2 QS mod; Vibrio harveyi JMH597 AI-2 quorum sensing luminescence, 9 h; luxN and CqsS knockout, AI-2 only; inhibition, % at 7.5 µM; 750 tested, 97% active;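 active = every replicate shows more than 75% inhibition of signal versus neutral control wells; inconclusive = half to three quarters of replicates exceed 75% inhibition; inactive = fewer than half of replicates exceed 75% inhibition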
# * = called active by the depositor; i = inactive; ? = inconclusive; . = no result shown.
SMILES,SUMO Mot1 rescue,V-ATPase pH,ATG4B inh,Efflux pump inh,AI-2 QS mod,JMH597 growth rt,BB721 lum counter,BB721 growth,JMH597 AI-2 mod
Cc1ccc(-c2ccc(/C=N/NC(N)=S)o2)cc1,69,3,-13,0,-87*,24,90*,?,92*
N/C(=N\OC(=O)CCCc1ccccc1)c1ccccc1Cl,-3,1,15,0,18,.,.,.,.
Cc1ccccc1OCC(=O)Nc1cccc(S(=O)(=O)NC2=NCCC2)c1,-5,-2,-5,0,.,.,.,.,.
CCc1noc(C)c1C(=O)OCC(=O)NCc1ccccc1OC,34,-2,10,0,.,.,.,.,.
CC(C)c1ccc(S(=O)(=O)N2CCN(C(=S)NCc3ccco3)CC2)cc1,-10,-1,-6,0,-96*,32,100*,-39,100*
Cc1cc(=O)oc2cc(OCC3CC(c4ccccc4)=NO3)ccc12 (stereo not given),-8,3,-7,0,-86*,21,95*,35,96*
Nc1nc(COc2ccccc2C=O)nc(Nc2ccccc2)n1,5,7,19,0,18,.,.,.,.
CCc1ccc(CCC(=O)Nc2ccc(Cl)cc2)o1,-1,-2,9,0,-89*,-7,96*,-36,98*
COc1ccccc1CNC(=O)COc1ccc(S(=O)(=O)N2CCCC2)cc1,-3,-8,0,0,?,19,85*,8,93*
c1ccc(-c2csc(N3CCOCC3)n2)cc1,17,-3,-1,0,14,.,.,.,.
O=C(COc1cccc(C(F)(F)F)c1)Nc1cccnc1,1,3,-1,0,6,.,.,.,.
COc1cc([C@@H]2CC=C(C(=O)O)[C@H](c3ccc(F)cc3)N2S(=O)(=O)c2ccc(C)cc2)cc(OC)c1OC,-2,3,-3,0,.,.,.,.,.
Cc1cccc(NC(=O)COC(=O)c2cc(C)oc2C)c1,16,0,-14,0,-88*,17,95*,18,97*
CCCCCC(=O)NC(=S)Nc1cccc(C(C)=O)c1,-2,3,-11,0,-95*,-14,95*,19,96*
O=C(Nc1cnn(Cc2ccc(Cl)cc2)c1)c1cccs1,-18,-1,5,0,-89*,26,96*,-9,97*
O=C(Cc1ccc(Br)cc1)Nc1cccc(Cl)c1,-11,-2,-1,0,-82*,-20,88*,7,88*
CCn1cc(CNC(=O)c2c(-c3c(Cl)cccc3Cl)noc2C)c(C)n1,-18,1,-7,0,19,.,.,.,.
Brc1ccc(CSc2nnc(-c3cccnc3)o2)cc1,i,2,4,0,-94*,1,98*,0,99*
CSc1ccc(C2N=C(c3ccccc3)NO2)cc1 (stereo not given),4,2,3,0,-85*,31,95*,13,96*
COC(=O)c1ccc(NC(=O)CN2CCC(NC(=O)c3ccccc3F)CC2)cc1,.,-1,.,.,.,.,.,.,.
O=C(Nc1cc(-c2ccccc2)[nH]n1)c1ccccc1,10,3,-5,0,-79*,14,88*,-19,93*
Cc1cccc(N=NC(=S)NNc2cccc(C)c2)c1,.,-1,-5,.,.,.,.,.,.
CCN(C1CCCCC1)S(=O)(=O)c1cc2c3c(c1)CCN3C(=O)CC2,-6,-3,-4,0,-9,.,.,.,.
CN(CC(=O)Nc1ccccc1Br)CC(=O)Nc1ccccc1C(F)(F)F,-1,-1,4,0,9,.,.,.,.
CC1(C)SC[C@H](C(=O)Nc2cccc(Cl)c2)N1C=O,-1,-1,5,0,-93*,-19,98*,-35,99*
SMILES,SUMO Mot1 rescue,V-ATPase pH,ATG4B inh,Efflux pump inh,AI-2 QS mod,JMH597 growth rt,BB721 lum counter,BB721 growth,JMH597 AI-2 mod
Cc1cccc(NC(=S)N/N=C/c2ccc([N+](=O)[O-])s2)c1,237,4,-19,0,-212*,.,.,.,.
CC(=O)Nc1cccc(NC(=O)CSc2nc(=O)n(CCCN3CCOCC3)c3c2CCC3)c1,-19,6,2,0,0,.,.,.,.
O=[N+]([O-])c1ccc(CSc2nnc(-c3cccnc3)o2)cc1,3,-2,0,0,-59,.,.,.,.
Cc1ccc(C2(C)NC(=O)N(CC(=O)Nc3ccc4c(c3)OCO4)C2=O)cc1 (stereo not given),-3,2,-15,0,-95*,11,97*,51,98*
CCN(CC)S(=O)(=O)c1ccc(NC(=O)Cn2c(=O)sc3ccccc32)cc1,-8,3,-16,0,-82*,17,91*,18,94*
COc1ccc(NC(=O)CN2C(=O)NC(c3ccccc3)(c3ccccc3)C2=O)cc1,-7,0,-13,0,-94*,2,92*,14,96*
CC1CC(=O)N(CC(=O)Nc2ccc(Br)cc2)c2ccccc2S1(=O)=O (stereo not given),9,4,-8,0,-83*,-15,96*,-17,97*
CC(C)(C)C(=O)Nc1cccc(-c2cc(-c3c(Cl)cccc3Cl)no2)c1,10,3,3,0,4,.,.,.,.
COc1ccc(/C(N)=N/OC(=O)Cc2ccc(C)cc2)cc1,-10,-1,-12,0,-91*,-8,95*,-26,97*
C/C(=N\NC(=O)c1ccc2c(c1)OCO2)c1ccc(NC(=O)CCCC(=O)O)cc1,-7,-3,8,0,30,.,.,.,.
O=C(NCc1ccc2c(c1)OCO2)Nc1cccc(Cl)c1,-13,0,2,0,-91*,20,99*,33,99*
Cc1c(NC(=O)c2ccccc2NC(=O)c2ccccc2)cccc1C(=O)O,-17,4,3,0,1,.,.,.,.
CC12CCC(C(=O)Nc3ncc([N+](=O)[O-])s3)(OC1=O)C2(C)C (stereo not given),2,-4,0,0,5,.,.,.,.
CCNc1nc2[nH]c(=O)c3c(c2s1)OC(N)=C(C#N)C3c1ccc(C)cc1 (stereo not given),-13,-2,1,0,31,.,.,.,.
Cc1cccc(NC(=O)c2cc3c(=O)n4ccccc4nc3n(CC(C)C)c2=N)c1,-17,2,0,0,1,.,.,.,.
CC1(c2ccc(OC(F)F)cc2)NC(=O)N(CC(=O)Nc2ccc(Cl)cc2F)C1=O (stereo not given),5,6,-12,0,-94*,5,96*,-7,96*
